From PubChem
Most compounds without a hit are left out; they make up all but 2.1% or so of the library.
aSyn yeast inh: inhibitors of alpha-synuclein toxicity in yeast. Yeast expressing alpha-synuclein, growth rescue, BacTiter-Glo, 24 h. Potency, µM (highest dose often 46.1 µM), inactives show at the highest dose growth rescue (activation), actives largely listed as activators. 370,000 compounds, 0.14% hits; further: % of control where 0% means no effect; nearly all actives have a fitted effect of over 65% in size
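Screening used galactose-induced yeast with toxic alpha-synuclein levels, exposed to compound for 24 hr at 30 deg C. Cell growth, read with BacTiter-Glo luminescence, gave the measured signal.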
Abeta rescue: compounds reversing amyloid beta toxicity in yeast; 410,000 compounds, 0.063% hits; Potency, µM (doses to about 46.1 µM), hits mostly activators; yeast expressing A-beta42, growth rescue, OD600, 48 h; response scale: 0% DMSO, 100% iron-clioquinol control; further: nearly all actives have a fitted effect of over 55% in size
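Growth rescue measured by 600 nm absorbance after 48 h yeast culture at 30 C with compound. Values normalized between DMSO and an equimolar ferric chloride plus clioquinol control.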
FUS suppressor: suppressors of FUS proteinopathy in yeast; Potency, µM (doses to about 76.6 µM), usual class: activators; 390,000 compounds, 0.24% hits; AID 1347120; S. cerevisiae FUS-expressing, growth rescue, OD600, 24 h;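 further: plate controls were DMSO vehicle for no effect and reference control for full effect; nearly all actives have a fitted effect of over 55% in size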
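S. cerevisiae expressing FUS from galactose induction served as the toxicity model. Growth after 24hr at 30C, read as absorbance at 600 nm, indicates suppression of toxicity; compounds dosed at several concentrations.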
TDP-43 yeast inh: rescues yeast growth from TDP-43 toxicity; Potency, µM (doses to about 46.1 µM), for inactives: at the highest dose growth rescue (activation), most hits filed as activators; 410,000 compounds, 1.8% hits; TDP-43 expressing yeast growth rescue, BacTiter-Glo, 24 h; further: % of control where 0% means no effect; nearly all actives have a fitted effect of over 50% in size
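Readout is BacTiter-Glo luminescence of cell growth, so inhibitors register as activators. TDP-43-expressing yeast at OD600=0.02 in galactose medium, after raffinose pregrowth to mid-log, were incubated with compound for 24 hr at 30 deg C.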
Numbers without * were called inactive; i = inactive; ? = inconclusive; . = not tested or not shown; [ ] = dose if it differs, or a comment. The call rests on the fitted dose curve; in most records, active means well fitted curve in the direction sought with a large enough effect; inconclusive means small, poorly fitted or top-dose-only effect, or another doubt; inactive means no such curve, though single readings can be large; an effect the other way counts as inactive or inconclusive. Potency means the concentration at half of the fitted maximal effect.

SMILES	aSyn yeast inh	Abeta rescue	FUS suppressor	TDP-43 yeast inh
CCOc1ccccc1C(=O)NC(C(=O)OCC(=O)Nc1nnc(-c2ccccc2)o1)C(C)C (configuration not stated)	?	i	?	?
CCN(CC)C(=O)N1CCN(/[N+]([O-])=N/Oc2ccc([N+](=O)[O-])cc2[N+](=O)[O-])CC1	-58%	.	.	.
Cc1c(CCC(=O)N2CCC[C@H]2C(=O)O)c(=O)oc2cc3oc4c(c3cc12)CCCC4	12%	i	?	20µM*
CCOc1ccc(CCN2C(=S)N([C@@H](CC(C)C)CN3CCC[C@@H]3CN3C(=S)NC[C@@H]3Cc3ccccc3)C[C@@H]2Cc2ccc(O)cc2)cc1	-40%	i	28µM*	1%
N#Cc1ccc(NC(=S)NC(=O)C2CC2)cc1	?	i	i	13µM*
COC(=O)[C@]12C[C@H](CC(=O)NCCCCc3ccccc3)C(=O)N(Cc3ccc(Cl)cc3Cl)C1=C[C@H](COCc1ccccc1)O[C@@H]2C	.	.	i	.
C[n+]1ccnc2ccccc21	-7%	.	.	.
C=C1C=C(C(F)F)n2ncc(C(=O)NCc3ccccc3OC)c2N1	0%	.	.	.
C=CCN(C(=O)[C@@H](C)[C@@H](O)c1ccc2ccccc2c1)c1ccccc1	.	.	i	.
COc1ccc(N2CCN(C(=O)CCc3c(C)nc4cc(-c5cccc(F)c5)nn4c3C)CC2)cc1	.	i	i	11%
CCCCCCn1c(-c2cccs2)n[nH]c1=S	2%	6.3µM*	i	-12%[0.397 µM]
O=C1c2ccccc2C(=O)N1CCc1ccccc1	24%	i	i	11µM*
CC(=O)N1CCc2c1cccc2S(=O)(=O)NC(CC(C)C)C(=O)Nc1ccccc1C (configuration not stated)	.	.	i	.
COc1cc(-n2c(C)nc3cc(C(=O)N4CCCN(C(C)=O)CC4)ccc32)cc(OC)c1OC	.	.	i	.
O=C(Nc1cccc(C(F)(F)F)c1)Nc1ccon1	-11%	i	i	20µM*
CC1(C(=O)NS(=O)(=O)c2ccccc2Cl)CCN1C(=O)c1cccc2ccccc12 (configuration not stated)	6%	i	i	?
COc1cccc(C(=O)OCC(=O)c2ccc(Br)s2)c1OC	-5%	i	i	1.8µM*
COc1cc(C#Cc2c(-c3cncn3C)n(C)c3ccc(-c4ccc5cc[nH]c5c4)cc23)cc(OC)c1	0%	i	?	20µM*
C#CC(C)(C)NS(=O)(=O)c1cc(-c2nnc(Nc3ccc(C)cc3)c3ccccc23)ccc1C	.	i	i	10%
N/C(=N\OC(=O)c1ccccc1Cl)c1ccc(Cl)cc1	-65%	i	i	?
O=C(Nc1ccc(F)cc1)C1CCCCC1	-12%	i	i	20%
Oc1ccccc1-c1cc(-c2ccccc2)n[nH]1	-6%	i	i	?
Clc1ccc(CSc2nnc(-c3ccncc3)o2)c(Cl)c1	.	i	i	2.8µM*
O=C(Nc1ccccc1Oc1ccccc1)NC1CCCCN(Cc2ccc(Cl)cc2)C1=O (configuration not stated)	.	.	i	.
CC1(Cc2cccc(C(F)(F)F)c2)C(=O)Nc2c(Cl)ccc(Cl)c21 (configuration not stated)	-26%	i	i	-17%
SMILES	aSyn yeast inh	Abeta rescue	FUS suppressor	TDP-43 yeast inh
COc1ccccc1Cc1c(-c2ccc(C)cc2)nc2ccc(Br)cn12	-2%	i	i	3%
COc1ccc(C(=O)Nc2ccc(Nc3ccccc3)cc2)cc1[N+](=O)[O-]	?	i	i	?
Cc1ccc(C)c(N2CCN(C(=O)c3ccc(N4CCCC4=O)cc3)CC2)c1	2%	i	i	20µM*
Cc1ccccc1C(=O)OCC(=O)NCC1COc2ccccc2O1 (configuration not stated)	14%	i	.	14µM*
Cc1ccccc1NCc1ccc([N+](=O)[O-])s1	12%	i	i	11µM*
CC(c1ccc(NC(=O)OC(C)(C)C)cc1)c1cn(C)c2ccccc12 (configuration not stated)	.	.	i	.
Cc1ccc(Sc2nnc(-c3ccccc3)cc2C#N)cc1	4%	i	i	21%
COc1ccc([N+](=O)[O-])cc1NC1CCCCC1	-20%	i	i	20µM*
COc1cccc(OC)c1C1=CC(=O)C[C@H](c2ccc3c(c2)OCO3)C1	-6%	i	i	?
O=C(NCC1CCCO1)c1cc2c([nH]c3ccccc32)c(-c2cccc(Br)c2)n1 (configuration not stated)	16%	i	?	10µM*
COC(=O)C1=C(C(=O)OC)C(c2cc(Cl)ccc2O)c2sc(=O)[nH]c2S1 (configuration not stated)	14µM*	i	i	-14%
C=CCN1C(=O)[C@H](CC(=O)N2CCN(C(=O)c3ccco3)CC2)[C@@]2(C(=O)OCC)CCCC=C12	.	.	i	.
Cc1ccccc1CSc1nnc(-c2ccncc2)o1	7%	i	i	14µM*
CCOC(=O)N1CCN(c2ccc(S(=O)(=O)N3CCC(C)CC3)cc2[N+](=O)[O-])CC1	3%	i	i	22µM*
COc1ccc(N2CCN(C(=O)Oc3ccc([N+](=O)[O-])cc3)CC2)cc1	-8%	i	i	?
O=C(NCCc1csc(-c2ccc(Cl)cc2)n1)c1cccs1	.	i	i	18µM*
COc1cccc(-n2nnnc2S(C)(=O)=O)c1	-17%	i	.	1µM*
Cc1ccc(S(=O)(=O)NC(=O)c2cc(C)n(-c3ccc(N(C)C)cc3)c2C)cc1	-16%	i	?	35µM*
Cc1ccc2oc(-c3ccc(NC(=O)COc4ccccc4)cc3O)nc2c1	-4%	.	.	.
C=Cc1ccc(Cn2c(C(=O)O)c(CNCc3ccc(F)cc3)c3ccc(C)cc32)cc1	.	i	32µM*	9%
O=S(=O)(c1cc(Br)ccc1Br)N1CCCCCC1	4%	i	i	7.9µM*
O=C(OCn1ncc(Cl)c(Cl)c1=O)c1ccc(C(F)(F)F)cc1	-17%	i	i	4µM*
CCOC(=O)N1CCC(NC(=O)c2cc3c(-c4ccc(OC)c(OC)c4)nn(C)c3s2)CC1	-4%	i	i	-1%
CC(C)c1ccc(O)c(C(=O)c2cnn(-c3ccccc3)c2)c1	-27%	i	i	20µM*
C[C@H](CO)N1C[C@H](C)[C@@H](CN(C)S(=O)(=O)c2ccccc2)Oc2c(NC(=O)NC3CCCCC3)cccc2C1=O	-9%	i	32µM*	-5%
N#Cc1sc(NCc2cccc(Cl)c2)nc1Cl	19%	i	i	14µM*
COCCOC(=O)N1CCN(/[N+]([O-])=N/Oc2ccc([N+](=O)[O-])cc2[N+](=O)[O-])CC1	-74%	.	.	.
CC1=C(C(=O)OC2CCCCCC2)C(c2c(F)cccc2Cl)CC(=O)N1 (configuration not stated)	.	i	i	11µM*
